From PubChem
SMN2 splice up = enhancers of SMN2 splice variant expression. HEK293 SMN2-luciferase splicing reporter, luminescence, 30-36 h. Potency, µM (doses to about 46.1 µM), inactives show top-dose activity change, positive = activation, usual class: activators. actives 2.8% (n = 210,000); further: % of control where 0% means no effect; nearly all actives have a fitted effect of over 55% in size
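HEK293 cells carry an SMN2 […]–luciferase reporter in which exon 7 inclusion puts luciferase in frame. Cells were plated 10-12 h before compound addition, then incubated 30-36 h at 37C. ONE-Glo luminescence was read; sodium butyrate at 4.5 mM final served as control.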
FLuc modulator = counter-screen for miR-21 project: firefly luciferase inhibitors or activators; P08659; purified FLuc, Km substrates, luminescence inhibition; Potency, µM (series often up to 57.5 µM), for inactives: at the top dose activity change, negative = inhibition, usual class: inhibitors; actives 6.9% (n = 360,000); AID 588342;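 further: plate controls were vehicle for no effect and reference inhibitor for full effect; nearly all actives have a fitted effect of over 55% in size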
Target sequence (P08659 whole entry, looked up): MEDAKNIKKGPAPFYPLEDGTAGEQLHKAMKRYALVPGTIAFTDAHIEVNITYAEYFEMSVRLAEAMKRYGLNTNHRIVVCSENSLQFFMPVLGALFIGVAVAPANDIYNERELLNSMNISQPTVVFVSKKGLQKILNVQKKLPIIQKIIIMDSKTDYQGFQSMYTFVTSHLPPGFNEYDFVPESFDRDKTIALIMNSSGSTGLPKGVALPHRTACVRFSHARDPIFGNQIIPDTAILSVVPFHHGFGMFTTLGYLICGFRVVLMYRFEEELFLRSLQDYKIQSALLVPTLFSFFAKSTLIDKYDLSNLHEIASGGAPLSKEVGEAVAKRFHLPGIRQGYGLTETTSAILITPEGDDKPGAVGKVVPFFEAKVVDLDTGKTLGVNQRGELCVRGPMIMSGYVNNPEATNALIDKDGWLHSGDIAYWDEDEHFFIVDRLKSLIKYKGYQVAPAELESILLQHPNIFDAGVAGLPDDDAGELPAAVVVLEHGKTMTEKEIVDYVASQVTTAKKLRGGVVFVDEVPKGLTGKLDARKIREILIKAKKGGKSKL
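Purified P. pyralis luciferase, 10 nM final, with Km-level 10 uM D-luciferin and 10 uM ATP in 50 mM Tris acetate pH 7.5, 10 mM Mg acetate, 0.01% Tween-20, 0.05% BSA; 6-point qHTS titration about 60 µM downward; luminescence read.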
ELG1 genotoxic = genotoxicity induction in ELG1-luciferase HEK293T cells; HEK293T ELG1-luciferase reporter, luminescence, 16 h; Potency, µM (doses to about 46 µM), without a hit: at the top dose activity change, positive = activation, most hits filed as activators; actives 1.3% (n = 330,000); further: % of control where 0% means no effect; nearly all actives have a fitted effect of over 60% in size
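HEK293T cells expressing luciferase-tagged ELG1 were treated with compound or DMSO for 16 hr at 37°C. Luciferase activity was then read after 30 min with ONE-Glo at room temperature; rising signal flags genetic stress.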
NPC1 promoter act = activates the NPC1 promoter; Huh7 NPC1 promoter luciferase reporter, 24 h; Potency, µM (highest dose often 9.22 µM), for inactives: top-dose activation, most hits filed as activators; actives 2.4% (n = 320,000); AID 485313; further: % of control where 0% means no effect; nearly all actives have a fitted effect of over 60% in size
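Luminescence read-out of NPC1 promoter-driven luciferase in stably transfected Huh7 cells; compounds delivered in DMSO and left 24 h at 37C, 5% CO2, qHTS titration format.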
Rab9 promoter act = activators of Rab9 promoter; Huh7 Rab9 promoter-luciferase reporter, luminescence, 24 h; Potency, µM (highest dose often 9.22 µM), for inactives: at the highest dose activation, negative = inhibition, actives largely listed as activators; actives 2.8% (n = 320,000); AID 485297; further: % of control where 0% means no effect; nearly all actives have a fitted effect of over 60% in size
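Promoter activation is measured as luciferase luminescence in Huh7 cells stably transfected with a Rab9 promoter–luciferase construct, following 24 h compound exposure at 37 °C and 10 min reagent incubation at ambient temperature.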
KinaseGlo FLuc = blocks Kinase-Glo luciferase, a counter-screen artifact; Q27757; Kinase-Glo luciferase, ATP luminescence, 8 min; actives 0.28% (n = 200,000); Potency, µM (highest dose often 38.3 µM), for the others: top-dose activity change, negative = inhibition, usual class: inhibitors; AID 1379; further: on the % scale 0 is the no-effect control and ±100 the full control effect; nearly all actives have a fitted effect of over 60% in size
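Luminescence was the read-out, taken after 8-minute incubation at ambient temperature. Luciferase turned over luciferin with 10 uM ATP in imidazole pH 7.2 buffer containing KCl, MgCl2, Tween 20 and BSA.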
* hit, by the source's call; ? = inconclusive; . = no result shown. Only some compounds are listed: those with a hit (about 7.3% of all), similar ones and a draw of the others. The call rests on the fitted dose curve; in most records, active means well fitted curve in the direction sought with a large enough effect; inconclusive means small, poorly fitted or top-dose-only effect, or another doubt; inactive means no such curve, though single readings can be large; an effect the other way counts as inactive or inconclusive. Potency means the concentration at half of the fitted maximal effect.

SMILES	SMN2 splice up	FLuc modulator	ELG1 genotoxic	NPC1 promoter act	Rab9 promoter act	KinaseGlo FLuc
Cc1cc(C)nc(NC(=O)/C=C/c2ccc3c(c2)OCO3)c1	.	2.1µM*	?	3.2µM*	2.5µM*	?
CNC(=O)c1ccccc1NC(=O)c1cccc(S(=O)(=O)N2CCCCC2)c1	.	0%	-7%	-3%	-7%	.
O=C(COc1ccc([N+](=O)[O-])cc1)Nc1ccccc1C(=O)NC1CC1	.	6%	1%	-5%	3%	.
S=c1nc(C2COc3ccccc3O2)[nH][nH]1 (stereo not given)	0%	-16%	0%	0%	-2%	-2%
Cn1cc(/C=C/C(=O)c2ccccc2)c2ccccc21	.	0.54µM*	1.8µM*	1.6µM*	1.3µM*	.
CCOc1c2ccc(C(=O)NCc3ccc4c(c3)OCO4)cc2nn1CC	-6%	-11%	3%	-2%	-2%	5%
Cc1cc(/C=C2\C(=N)N3N=C(CC(=O)N4CCOCC4)SC3=NC2=O)c(C)n1-c1ccccc1	.	11µM*	6%	-3%	4%	.
COc1ccccc1C(=O)NNC(=O)c1ccc2ccccc2c1	.	12µM*	9%	1%	5%	.
CC(=O)NC(Cc1c[nH]c2ccccc12)C(=O)Nc1ccc2c(c1)OCO2 (stereo not given)	?	?	3%	0%	6%	5%
C=C(C)Cn1c(N)cc(=O)nc1SCC(=O)Nc1cccc(C(F)(F)F)c1	.	-1%	1%	-1%	0%	.
COc1ccc(-n2c(Cc3cccn3C)nnc2SCC(=O)Nc2ccc(Cl)cc2)cc1	2%	-1%	-24%	-3%	-2%	-2%
CC(=O)Nc1ccc(NC(=O)c2cc(=O)c3cc(C)c(C)cc3o2)cc1	.	2.7µM*	5%	-1%	3%	.
COc1ccccc1C(=O)Oc1ccc2c(c1)O/C(=C\c1ccncc1)C2=O	12%	?	2%	-2%	-4%	-2%
COc1ccc(C(=O)Nc2cccc(C(=O)N3CCCCC3)c2)cc1	.	15µM*	2%	14%	11%	.
Cc1ccc(-c2nc3ccc(Cl)cc3n2OC(C)C(=O)O)cc1 (stereo not given)	?	11µM*	?	0%	0%	-1%
COc1cccc(NC(=O)/C=C/c2ccc([N+](=O)[O-])cc2)c1	.	6µM*	11%	?	?	.
CCC(CC)C(=O)Nc1cccc(C(=O)Nc2nccs2)c1	-25%	0%	-7%	-4%	-2%	1%
CC1CC(C)CN(c2ncnc3c2cnn3Cc2ccc(Cl)cc2)C1 (stereo not given)	5%	0%	0%	2%	-9%	-1%
CCOc1ccc2nc(N(Cc3cccnc3)C(=O)c3ccco3)sc2c1	.	17µM*	.	.	.	.
CCC(CC)c1nnc(NC(=O)c2ccco2)s1	.	-27%	11%	-4%	3%	-2%
CCN(CC)c1ccc(/C=N/NC(=O)c2ccco2)cc1	1.6µM*	1.5µM*	5.8µM*	?	?	-15%
O=C1CCC(=O)N1CCCCCc1nc(-c2ccccc2)no1	-4%	?	21µM*	18%	?	0%
Fc1cccc(Cl)c1CSC1=NCCS1	.	?	3%	2%	7%	.
COc1ccc(Cn2c(C3CC3)nc3ccc(NC(=O)c4ccco4)cc3c2=O)cc1	?	15µM*	?	3.2µM*	21%	-3%
COc1ccc(C(=O)NCCCc2ccccc2)cc1OC	.	-9%	2%	4%	0%	.
COc1cccc(Nc2ccc(Nc3cccc(OC)c3)nn2)c1	4%	19µM*	-1%	-2%	-7%	1%
O=C(Nc1cccc(NC(=O)C2CC2)n1)C1CC1	-32%	3%	0%	-2%	-5%	-10%
COc1cc(NC(=O)c2ccc(C)cc2C)ccc1NC(=O)c1cccs1	.	?	10%	19%	29%	.
O=C(COC(=O)c1ccccc1-n1cnnn1)c1ccc(F)cc1	.	6µM*	?	6%	-3%	.
